Source: PubChem
An excerpt weighted towards active compounds, which were near 14% of everything screened.
Giardia FBPA inh = qHTS Assay for Inhibitors of Fructose-1,6-bisphosphate Aldolase from Giardia Lamblia; A8B2U2; purified Giardia FBPA; Potency, µM (series often up to 59.6 µM), usual class: inhibitors; hit rate 0.71% among 290,000; AID 2451, 2010; further: nearly all actives have a fitted effect of over 55% in size
Target sequence (A8B2U2 whole entry, looked up): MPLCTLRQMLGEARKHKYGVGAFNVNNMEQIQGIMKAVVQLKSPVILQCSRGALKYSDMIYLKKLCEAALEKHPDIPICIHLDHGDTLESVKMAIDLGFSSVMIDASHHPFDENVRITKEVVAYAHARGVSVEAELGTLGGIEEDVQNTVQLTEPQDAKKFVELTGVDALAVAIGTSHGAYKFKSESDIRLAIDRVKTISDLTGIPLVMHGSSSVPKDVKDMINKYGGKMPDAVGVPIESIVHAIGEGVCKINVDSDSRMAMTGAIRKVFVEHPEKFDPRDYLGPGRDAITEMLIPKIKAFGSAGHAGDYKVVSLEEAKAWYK
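Giardia FBPA (40 nM reagent) was preincubated 10 min at RT with compound (up to 57.5 uM final), then substrate plus GAPDH/TPI/NAD/arsenate coupling system with diaphorase/resazurin was added; resorufin fluorescence (525/598 nm) was read after 20 min.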
LmPK inh = qHTS Assay for Inhibitors of Leishmania Mexicana Pyruvate Kinase (LmPK); Q27686; purified LmPK, Kinase-Glo ATP luminescence, 1 h; Potency, µM (top dose mostly 57.5 µM), usual class: inhibitors; hit rate 0.37% among 290,000; AID 1721, 2009
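Purified LmPK (0.1 nM) with 0.5 mM PEP and 0.1 mM ADP in imidazole buffer pH 7.2 with MgCl2/KCl, 1 h at room temperature. ATP formed was read by luciferase luminescence and normalized to no-enzyme and uninhibited controls.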
NS1 inh = qHTS Assay for Inhibitors of Influenza NS1 Protein Function. Potency, µM (top dose mostly 46.1 µM). hit rate 0.4% among 270,000. AID 2326, 2010; calls by dose curve; further: actives are rising curves; nearly all actives have a fitted effect of over 50% in size
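S. cerevisiae expressing influenza A NS1, grown in glucose, washed, then diluted 1:100 into pH 6.0 -URA galactose medium with 23 nl compound. Growth recovery read as OD600; NS1-free strain serves as control.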
CHX counter = Cycloheximide Counterscreen for Small Molecule Inhibitors of Shiga Toxin | cell reporter, cycloheximide protein synthesis inhibition counterscreen | max response, % | hit rate 12% among 300,000 | AID 2314, 2010; in the data active means max response mostly above about 13%, no sharp cut-off; inactive means mostly below about 14%; further: read at 38.3 µM for the half of the compounds with a filed dose
Shiga toxin inh = A qHTS for Small Molecule Inhibitors of Shiga Toxin. AID 2315, 2010. inhibition, % at 38.7 µM. hit rate 9.2% among 290,000. Vero cells, Shiga toxin protein synthesis inhibition reporter; in the data active means inhibition mostly above about 28%, no sharp cut-off; inactive means mostly below about 43%
Large screens that a line does not name were inactive; ! = a repeat was not active. Unless noted, the call rests on the fitted dose curve; in most records, active means well fitted curve in the direction sought with a large enough effect; inconclusive means small, poorly fitted or top-dose-only effect, or another doubt; inactive means no such curve, though single readings can be large; an effect the other way counts as inactive or inconclusive.

Cc1ccc(Cl)c(N/C=C/C(=O)c2ccccc2)c1	CHX counter 68.2, Shiga toxin inh 65.9
CC1CN(C(=O)Nc2ccc3c(c2)OCO3)CC(C)O1 (configuration not stated)	CHX counter 44.7, Shiga toxin inh 50.0
CCc1sc(C(=O)Nc2nc(C)cs2)cc1C	CHX counter 26, Shiga toxin inh 76
Nc1nc(N)c(N=Nc2ccc(C(=O)O)c(O)c2)c(N)n1	none (no result: Giardia FBPA inh, LmPK inh, CHX counter, Shiga toxin inh)
O=c1cc(-c2cccc(Cl)c2)oc2cccc(O)c12	CHX counter 27!
c1ccc(-c2ncc(-c3ccn[nH]3)s2)cc1	LmPK inh inconclusive, CHX counter 46, Shiga toxin inh 93 (no result: NS1 inh)
O=C(c1cc(COc2ccc(F)cc2Cl)on1)N1CCCCCCC1	CHX counter 32, Shiga toxin inh 40
C=CCSc1nnc2c(n1)[nH]c1c(C)cccc12	CHX counter 40.0, Shiga toxin inh 59.9
O=C(CSc1nnc(C2CC2)n1CC1CCCO1)Nc1ccccc1Cl (configuration not stated)	none
CC(C(=O)NC1C=CS(=O)(=O)C1)N1C(=O)/C(=C\c2ccccc2)SC1=S (configuration not stated)	CHX counter 23, Shiga toxin inh 24
Clc1ccccc1-c1nnc(-c2ccccc2Cl)o1	CHX counter 31.5, Shiga toxin inh 67.5
COC(=O)C1=C(C)N(Cc2ccccc2)C2=C3C(=O)N(C)C(=O)C3[C@@](O)(C(=O)OC)C(=O)N2C1c1ccccc1 (some centres not stated)	none (no result: LmPK inh, NS1 inh, CHX counter, Shiga toxin inh)
Cc1ccc(/C=N/NC(=O)c2cc3c(ccc4ccccc43)o2)o1	none
CCn1c(C)nnc1SCC(=O)Nc1ccc2c(c1)OCCO2	CHX counter 13 (no result: Giardia FBPA inh)
COc1cc(C2N(c3ccccc3)CCN2c2ccccc2)ccc1OC(C)=O	NS1 inh inconclusive, CHX counter 47.1
O=[N+]([O-])c1ccc(NNC(=S)Nc2ccccc2)cc1	Giardia FBPA inh inconclusive, CHX counter 37.1, Shiga toxin inh 97.3
COc1ccc(-c2cc3nc4c(c(=O)n3[nH]2)CCC4)cc1	NS1 inh inconclusive, CHX counter 21
Cc1ccccc1CC(=O)Nc1ccc(C(=O)N2CCCC2)cc1	CHX counter 25.3
Cc1cc(C)n2nc(C(=O)NNC(=O)c3ccc(Cl)cc3)nc2n1	Giardia FBPA inh inconclusive, CHX counter 30.7, Shiga toxin inh 33.7
Cc1cc(C(=O)OCC(=O)Nc2cc(S(=O)(=O)N(C)C)ccc2Cl)c2ccccc2n1	Shiga toxin inh 85.6 (no result: NS1 inh)
O=C(Nc1cccc(-c2nc3cc(Cl)ccc3o2)c1)C1CCCO1 (configuration not stated)	CHX counter 14
COc1cc(-c2nc(-c3cccc(C)c3)no2)cc(OC)c1OC	CHX counter 16, Shiga toxin inh 33
COC(=O)c1ccc(C(NC(=O)OCc2ccccc2)/C(F)=C/[C@@H](C)C(=O)NCCN2CCOCC2)cc1 (some centres not stated)	none (no result: LmPK inh, NS1 inh, CHX counter, Shiga toxin inh)
CCN(CC)CCN1C(=O)c2ccccc2NC1c1ccc(N(C)C)cc1 (configuration not stated)	none
O=C(c1cc(C(F)(F)F)cc(C(F)(F)F)c1)N1CCC[C@@]2(CCN(Cc3nccs3)C2)C1	none (no result: LmPK inh, NS1 inh, CHX counter, Shiga toxin inh)
CN(C)/[N+]([O-])=N/Oc1cc(O/[N+]([O-])=N/N2CCCC2CO)c([N+](=O)[O-])cc1[N+](=O)[O-] (configuration not stated)	none (no result: LmPK inh, NS1 inh)
CCOc1cc(C(=O)O/N=C(\N)c2ccc([N+](=O)[O-])cc2)cc(OCC)c1OCC	none
CCOc1ccc(/C(O)=C2/C(=O)C(=O)N(CCOCCO)C2c2cccnc2)cc1 (configuration not stated)	none
COc1ccccc1/C=C/C=N/N1CCN(Cc2ccccc2)CC1	CHX counter 13
CN(N=Nc1cccc([N+](=O)[O-])c1)c1ccccc1	CHX counter 57, Shiga toxin inh 88
C[C@@H](O)CCC[C@H](O)/C=C/[C@@H]1[C@@H](C/C=C\CCCC(=O)O)[C@@H](O)C[C@H]1O	none (no result: LmPK inh, NS1 inh, CHX counter, Shiga toxin inh)
S=c1nc(C2COc3ccccc3O2)[nH][nH]1 (configuration not stated)	Giardia FBPA inh inconclusive
COc1ccc(OC)c(Nc2ncnc3c2cnn3-c2ccccc2)c1	CHX counter 21
CC(C)C[C@H](NC(=O)[C@H](CCCCN)NC(=O)CNC(=O)[C@H](CC(C)C)NC(=O)[C@@H](N)C(C)C)C(=O)N[C@@H](CO)C(=O)N[C@@H](CCC(N)=O)C(=O)N[C@@H](CCC(=O)O)C(=O)N[C@@H](CC(C)C)C(=O)N[C@@H](Cc1cnc[nH]1)C(=O)N[C@@H](CCCCN)C(=O)N[C@@H](CC(C)C)C(=O)N[C@@H](CCC(N)=O)C(=O)N[C@H](C(=O)N[C@@H](Cc1ccc(O)cc1)C(=O)N1CCC[C@H]1C(=O)N[C@@H](CCCNC(=N)N)C(=O)N[C@H](C(=O)N[C@@H](CC(N)=O)C(=O)N[C@H](C(=O)NCC(=O)N[C@@H](CO)C(=O)NCC(=O)N[C@H](C(=O)N1CCC[C@H]1C(N)=O)[C@@H](C)O)[C@@H](C)O)[C@@H](C)O)[C@@H](C)O	none (no result: LmPK inh, NS1 inh)
N[C@@H](CSc1nc2ccccn2c1[N+](=O)[O-])C(=O)O	none (no result: Giardia FBPA inh, LmPK inh, CHX counter, Shiga toxin inh)
O=C(Nc1nc2ccc(Cl)cc2s1)c1ccco1	CHX counter 41, Shiga toxin inh 62
O=C(N/N=C/c1ccccc1OC(=O)c1ccc2c(c1)OCO2)c1ccccc1	CHX counter 21, Shiga toxin inh 64
Cc1ccc2nc3ccc(N4CCCCCCC4)nn3c(=O)c2c1	CHX counter 28, Shiga toxin inh 56
COc1ccccc1/C=N/NC(=O)c1cccc(NC(=O)c2ccccc2C)c1	none
COc1ccc(C2=Nn3c(nnc3-c3cccc(OC)c3OC)SC2)cc1	none (no result: LmPK inh, NS1 inh)
CCOc1ccc(C=Nc2cccc3ncccc23)cc1	Giardia FBPA inh inconclusive (no result: NS1 inh)
CN(CCOc1ccc(C[C@H](Nc2ccccc2C(=O)c2ccccc2)C(=O)O)cc1)c1ccccn1	none (no result: LmPK inh, CHX counter, Shiga toxin inh)
O=C(O)c1ccc(N=Cc2nc(-c3ccco3)oc2O)cc1	none (no result: NS1 inh)
CC(C)N1C(=O)S/C(=C/c2ccccc2OCc2ccc(C(=O)O)cc2)C1=O	Shiga toxin inh 31.9 (no result: NS1 inh)
CCc1ccc(N2C(=O)NC(=O)/C(=C/c3cccn3CCOc3ccc(C(C)CC)cc3)C2=O)cc1 (configuration not stated)	CHX counter 77, Shiga toxin inh 121
CSc1ccc(/C=N/N2CCN(C)CC2)cc1	CHX counter 29.1 (no result: NS1 inh)
O=c1c(-c2ccccc2)nc2cnc(N3CCNCC3)nc2n1Cc1cccs1	none (no result: LmPK inh, NS1 inh, CHX counter, Shiga toxin inh)
C#CC[N+]1(CC#Cc2ccccc2)CCCCC1	none (no result: NS1 inh)
CCOC(=O)C1CCN(C(=O)C2CCN(c3ncnc4c3nc3n4CCCCC3)CC2)CC1	none (no result: Giardia FBPA inh)
CSc1ccc(C2c3[nH]c4ccccc4c3CCN2C(=O)c2cc(C)n(C)n2)cc1 (configuration not stated)	CHX counter 34, Shiga toxin inh 81
CC1Cc2ccccc2N1C(=O)c1ccc2c(c1)nnn2C (configuration not stated)	none
Cc1c(C(=O)NC2CCCCC2C)oc2ccccc12 (configuration not stated)	none (no result: Giardia FBPA inh)
O=C1NC(=Nc2ccccc2)S/C1=C\c1cccs1	CHX counter 44.6, Shiga toxin inh 89.4
Cc1cnc(C(=O)Nc2ccc(N3CCCCC3)cc2)cn1	CHX counter 32, Shiga toxin inh 84 (no result: NS1 inh)
CC(SC1=NCCS1)C(=O)Nc1nnc(-c2ccc(F)cc2)s1 (configuration not stated)	none
COc1ccccc1N1CCN(C(=O)c2ccc3c(=O)n(Cc4ccc5c(c4)OCO5)c(=O)[nH]c3c2)CC1	none
CCCCCCCCC1=NCCc2c1[nH]c1ccccc21	none
O=c1c(-c2ccc(Cl)cc2)nc2cnc(N3CCNCC3)nc2n1CCc1ccccc1	none (no result: LmPK inh, NS1 inh, CHX counter, Shiga toxin inh)
O=C(O)c1ccc(/C=N/NC(=O)c2ccc(CN3c4cccc5cccc(c45)S3(=O)=O)cc2)cc1	none
COc1ccc(C(=O)C[n+]2ccccc2/C=N/O)cc1	CHX counter 19
O=C(CSc1nc2ccccc2s1)NC1CCCC1	none
Cn1c(SCc2ccccc2)nnc1-c1ccc(O)cc1	CHX counter 31.2, Shiga toxin inh 65.7
